Only some compounds are listed: those with a hit (about 4.2% of all), similar ones and a draw of the others.
Mito fusion act: qHTS Assay for Small Molecule Inhibitors of Mitochondrial Division or Activators of Mitochondrial Fusion. S. cerevisiae fusion-defective mutant growth rescue, CellTiterGlo 48 h. Potency, µM (titrated, usually from 46.1 µM), usual class: activators. hit rate 0.23% among 320,000; note: nearly all actives have a fitted effect of over 45% in size
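Compounds are tested for their ability to restore growth of mitochondrial fusion-defective yeast strains at non-permissive 37C in YPEG medium over 48 hours. Viability is quantified by luciferase luminescence.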
SW480 rereplic: A quantitative high throughput screen for small molecules that induce DNA re-replication in SW480 colon adenocarcinoma cells. Potency, µM (titrated, usually from 46.1 µM), hits mostly activators. SW480 DNA re-replication, Hoechst DNA content imaging, 48 h. AID 624297, 2012. hit rate 1.8% among 340,000; note: nearly all actives have a fitted effect of over 55% in size
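DNA re-replication was detected as more nuclei of elevated Hoechst intensity after 48 hr exposure to compound (23 nL pinned per well of 250 cells).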
a7 integrin act: qHTS for Activators of Integrin-Mediated Alleviation for Muscular Dystrophy; Potency, µM (titrated, usually from 38.3 µM), usual class: activators; alpha7betagal myoblasts, beta-gal FDG fluorescence, 48 h; hit rate 0.064% among 350,000; note: nearly all actives have a fitted effect of over 60% in size
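alpha7betagal+/- myoblasts (passage 13, 250/well) treated 48 h at 37C with compounds at 1:260 dilution of DMSO stock. Lysed, then beta-galactosidase activity read as FDG fluorescence (ex 480/em 540) after 30 min, with pre-read for autofluorescence.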
A-T KAP1 phos: qHTS Assay for Identifying a Potential Treatment of Ataxia-Telangiectasia; F2112 A-T fibroblasts, KAP-1 phosphorylation AlphaLISA; neocarzinostatin DNA damage 30 min before lysis; Potency, µM (highest dose often 57.5 µM), most hits filed as activators; hit rate 0.19% among 320,000; AID 485349, 2010; note: nearly all actives have a fitted effect of over 45% in size
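ATM-like activity read as KAP-1 phosphorylation via AlphaLISA donor/acceptor antibody pairs after lysis and 6 hr at 25C. Cells were ATM-null patient fibroblasts (F2112, hTERT), dosed 60 min, then exposed to the DSB inducer NCS for 30 min.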
MCF10A rereplic: A quantitative high throughput screen for small molecules that induce DNA re-replication in MCF 10a normal breast cells | MCF 10A DNA re-replication, Hoechst nuclear intensity, 48 h | Potency, µM (doses to about 46.1 µM), most hits filed as activators | hit rate 2.9% among 350,000; note: nearly all actives have a fitted effect of over 50% in size
Hits are given with their value; n = inactive; u = inconclusive; x = not tested or not shown; ! = repeats disagree; [ ] = dose if it differs, or a comment. Calls come from the whole dose curve; as a rule, active = well fitted activation curve with a large enough effect; inconclusive = small, poorly fitted or top-dose-only effect; inactive = no such curve, though single readings can be large or run the other way.

SMILES	Mito fusion act	SW480 rereplic	a7 integrin act	A-T KAP1 phos	MCF10A rereplic
COC(=O)C1=C(c2ccccc2OCc2ccccc2)C[C@@H]2CC[C@H]1N2C(=O)NCCOc1ccc(OC)cc1	n	u	n	n	6.51µM
N#CC1=C(N)Oc2c(c(=O)sc3ccccc23)C1c1cccnc1 (stereo unspecified)	n	14.6µM	n	n	8.2µM
CCC1(OC(=O)CN)C(=O)OCc2c1cc1n(c2=O)Cc2cc3ccccc3nc2-1 (stereo unspecified)	0.794µM	n	u	n	n
O=C(Cc1cc(=O)oc2cc(O)ccc12)NN=Cc1ccc(N(CCCl)CCCl)cc1	x	u	n	x	u
Cc1cc(C(C#N)c2ccc(Cl)cc2)c(Cl)cc1NC(=O)c1cc(I)cc(I)c1O (stereo unspecified)	n	u	x	n	u
O=C(/C=C/c1ccccc1)c1c(O)n(CCc2ccccc2)c(=O)[nH]c1=O	n	u	n	n	8.2µM
C[C@H]1COC(=O)[C@@H](Cc2ccc(F)cc2)CC/C=C/C[C@@H](CC(=O)N(CCO)Cc2ccccc2)C(=O)N1	x	n	n	n	n
CC1OC(OC2CC(O)C3(CO)C4C(O)CC5(C)C(C6=CC(=O)OC6)CCC5(O)C4CCC3(O)C2)C(O)C(O)C1O (stereo unspecified)	x	6.51µM	n	x	u
C/C1=C\[C@@H](C)C/C=C/[C@H]2[C@@H]3O[C@]3(C)[C@@H](C)[C@H]3[C@H](Cc4c[nH]c5ccccc45)NC(=O)[C@]32C(=O)/C=C/C(=O)[C@@H]1O	n	1.16µM	n	39.8µM	0.731µM
C=C1C(=O)O[C@@H]2C[C@@H](C)[C@@H]3C=CC(=O)[C@@]3(C)[C@@H](OC(C)=O)[C@H]12	n	u	n	n	1.16µM
C1=C(c2c[nH]c3ccccc23)CCN(Cc2ccccc2)C1	n	13µM	n	n	16.4µM
CCOc1ccc2c3c1O[C@H]1[C@@H](O)C=C[C@H]4[C@@H](C2)N(C)CC[C@@]341	x	n	x	x	n
CC(C)C[C@H]1CNC(=S)N1CC1CCN(CC2CCC(C(C)(C)C)CC2)CC1 (stereo partly specified)	x	n	n	x	u
C=CCN(C1=NCCN1)c1c(Cl)cccc1Cl	n	n	x	x	n
O=C1NC(=O)C2(Cc3ccccc3N3CCCC32)C(=O)N1c1ccc(Cl)cc1 (stereo unspecified)	n	n	n	n	20.6µM
Nc1c(C(=O)NCc2ccco2)c2nc3ccccc3nc2n1CCN1CCOCC1	n	5.17µM	n	n	16.4µM
CC(=O)[C@H]1CC[C@H]2C3CC[C@H]4C[C@H](O)CC[C@]4(C)C3CC[C@]12C (stereo partly specified)	x	n	x	x	u
CC(=O)Nc1ccc(S(=O)(=O)N(C)CCOCc2ccccc2)cc1	n	n	n	n	n
N#Cc1ncc(N=Cc2ccc(N(CCCl)CCCl)cc2)s1	x	u	n	x	20.6µM
C=C[C@@H]1CN2CC[C@H]1C[C@H]2[C@H](O)c1ccnc2ccccc12	x	n	x	x	n
O=C(Nc1nccs1)C(Cl)(Cl)Cl	u	n	n	n	n
Cc1cc(=O)oc2cc3c(cc12)CCCN3	n	u	n	20µM	7.31µM
Cc1c(C(=O)c2cccc3ccccc23)c2cccc3c2n1[C@H](CN1CCOCC1)CO3	9.2µM	u	x	x	u
CC(C)(C)c1csc(NC(=O)Nc2ccccc2)n1	n	n	n	n	u
COCC(C)OC(=O)c1c(N)n(Cc2ccco2)c2nc3ccccc3nc12 (stereo unspecified)	n	n	n	x	n
SMILES	Mito fusion act	SW480 rereplic	a7 integrin act	A-T KAP1 phos	MCF10A rereplic
O=S(=O)(CCN1CCN(c2ccccn2)CC1)c1ccc(Cl)cc1Cl	n	n	n	n	u
O=C(O)C(Cl)(Cl)Cl	x	n	x	x	n
COP(=O)(OC)OC=C(Cl)Cl	x	13.3µM	x	x	11.9µM
C[C@]12CC[C@H](O)CC1=CCC1C2CC[C@@]2(C)C1C[C@@H](O)[C@@H]2O (stereo partly specified)	x	n	n	n	n
O=C(CCl)Nc1nccs1	n	16.4µM	n	n	u
COc1ccc2c(c1)C(c1ccc(N(CCCl)CCCl)cc1)=NCC2	x	u	n	x	13µM
CC(=O)OC1C(O)C(C)OC(OC2C(OC(=O)C3CCC4C(C3)OC3(CC(OC(=O)/C=C/c5ccccc5)C(C)CO3)C43CO3)OC(C)C(O)C2OC(C)=O)C1O (stereo unspecified)	x	0.206µM	u	x	u
CC(=O)[C@H]1CCC2C3CC[C@H]4C[C@H](O)CC[C@]4(C)C3CC[C@@]21C (stereo partly specified)	5.17µM	x	x	x	x
Cc1c(C(=O)NCCC2=CCCCC2)oc2ccc(S(=O)(=O)N3CCC4(CC3)OCCO4)cc12	n	n	n	n	u
Cc1ccc(C)c(NP(=O)(Oc2ccccc2)Oc2ccccc2)c1	n	n	u	x	20.6µM
Cc1ccc(/C=C2\C(=O)NC(=S)N(c3ccccc3F)C2=O)s1	n	u	n	n	5.8µM
CCOC(=O)CNC(=O)CNC(=O)C(Cc1ccc(N(CCCl)CCCl)cc1)NC(C)=O (stereo unspecified)	n	n	n	n	n
CC1[C@H]2Cc3ccc(O)cc3[C@]1(C)CCN2CCc1ccccc1 (stereo partly specified)	x	1.03µM	x	n	n
C[C@@]12CC[C@H]3[C@@H](CCC4=CC(=O)CC[C@]43C)[C@H]1CC[C@H]2C(=O)CO	x	n	x	x	n
C=C(C=O)CC1CC(O)[C@]2(C)OC3CC4OC5C[C@]6(C)O[C@]7(C)CCC8OC9C[C@]%10(C)OC%11C(C)=CC(=O)OC%11CC%10OC9C[C@@H](C)C8OC7CC6O[C@]5(C)CC5OC5C4OC3CC2O1 (stereo partly specified)	n	5.8µM	n	n	4.61µM
CN(C)C1C(=O)C(C(N)=O)C(=O)C2(O)C(=O)C3C(=O)c4c(O)cccc4C(C)(O)C3C(O)C12 (stereo unspecified)	x	n	x	x	n
CN1CCN(c2nc(Cl)ncc2F)CC1	n	n[1.84 µM]	n	n	n
C[C@]12CCC3C(CC[C@H]4C[C@H](O)CC[C@]34C)C1CC[C@@H]2C(=O)CO (stereo partly specified)	18.4µM	x	x	x	x
ClCCN(CCCl)c1ccc(C=NNc2ncccn2)cc1	x	u	n	x	u
C[C@]12CCC3C(CC[C@H]4C[C@@H](O)CC[C@]34C)[C@H]1CC[C@H]2O (stereo partly specified)	x	n	n	n	n
Cc1ccc(S(=O)(=O)Nc2ccc3ncccc3c2[N+](=O)[O-])cc1	x	u	n	x	u
Oc1ccc(Cl)cc1Cc1cc(Cl)ccc1O	n	u	x	x	5.17µM
CC(=O)C1C(N2CC2)CC2C3CC=C4CC(O)CCC4(C)C3CCC21C (stereo unspecified)	x	23.1µM	n	x	4.61µM
